An excerpt weighted towards active compounds, which were near 21% of everything screened.
ELG1 DNA repair = qHTS screen for small molecules that inhibit ELG1-dependent DNA repair in human embryonic kidney (HEK293T) cells expressing luciferase-tagged ELG1. HEK293T ELG1-luciferase reporter, luminescence, 16 h; DNA damage induced by 5-fluorouridine. Potency, µM (series often up to 46.1 µM), for the others: at the highest dose activity change, negative = inhibition, actives largely listed as inhibitors. hit rate 2.3% among 330,000; also: potency is read from the fitted curve at half-maximal effect; nearly all actives have a fitted effect of over 55% in size
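5-Fluorouridine DNA damage + compound/DMSO, 2,000 cells/well, 16 h, 37 °C/5% CO2. ONE-Glo, 30 min RT, luminescence. Readout = decrease in reporter signal.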
DT40 TDP1 no CPT = qHTS for Inhibitors of human tyrosyl-DNA phosphodiesterase 1 (TDP1): qHTS in cells in absence of CPT. AID 686978, 2013. hit rate 15% among 420,000. Potency, µM (highest dose often 46.2 µM), without a hit: top-dose activity change, negative = growth inhibition, actives largely listed as inhibitors. DT40 Tdp1-/- hTDP1 cells, no CPT, ATP luminescence, 48 h; also: potency is read from the fitted curve at half-maximal effect; nearly all actives have a fitted effect of over 55% in size
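Luminescent ATP content (CellTiter-Glo) served as the growth readout. Knockout chicken DT40 cells expressing human TDP1 were exposed to compounds without camptothecin for a minimum 48 hr at 37 °C.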
VP16 counter = VP16 counterscreen qHTS for inhibitors of ROR gamma transcriptional activity | Drosophila S2 Gal4-VP16 UAS-luciferase, luminescence, 20 h | Potency, µM (doses to about 53.6 µM), inactives show top-dose activity, negative = inhibition, most hits filed as inhibitors | hit rate 3.5% among 310,000;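 also: Gal4-VP16 expression switched on by copper sulfate through the metallothionein promoter; potency is read from the fitted curve at half-maximal effect; nearly all actives have a fitted effect of over 50% in size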
RORgamma inh = qHTS for inhibitors of ROR gamma transcriptional activity; Drosophila S2 Gal4-RORgamma UAS-luciferase reporter, 20 h; hit rate 5.4% among 310,000; Potency, µM (doses to about 53.6 µM), inactives show at the highest dose activity change, negative = inhibition, actives largely listed as inhibitors; also: potency is read from the fitted curve at half-maximal effect; nearly all actives have a fitted effect of over 60% in size
Target sequence (P51450 whole entry, looked up, the tested form may be a part): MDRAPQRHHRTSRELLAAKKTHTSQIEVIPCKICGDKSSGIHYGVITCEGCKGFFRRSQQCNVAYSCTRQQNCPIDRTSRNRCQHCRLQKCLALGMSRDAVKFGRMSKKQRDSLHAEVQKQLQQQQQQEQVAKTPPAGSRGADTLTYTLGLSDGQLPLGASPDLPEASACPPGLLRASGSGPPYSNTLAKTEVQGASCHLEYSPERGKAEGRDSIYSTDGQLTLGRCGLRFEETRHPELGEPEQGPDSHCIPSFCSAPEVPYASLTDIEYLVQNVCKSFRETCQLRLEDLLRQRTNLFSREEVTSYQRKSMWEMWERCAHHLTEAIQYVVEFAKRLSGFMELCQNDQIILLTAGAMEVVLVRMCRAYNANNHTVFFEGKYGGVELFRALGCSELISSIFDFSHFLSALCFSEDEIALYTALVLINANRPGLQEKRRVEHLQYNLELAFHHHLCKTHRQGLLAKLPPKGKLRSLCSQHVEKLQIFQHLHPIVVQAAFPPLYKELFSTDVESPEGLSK
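In this cell-based reporter format, copper sulfate (700 uM final) drives Gal4–ROR gamma fusion expression from a metallothionein promoter in Drosophila Schneider cells; compounds preincubated 1 hr, reporter read after 20 hr at ambient temperature.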
IL1B secr inh = qHTS for Inhibitors of Inflammasome Signaling: IL-1-beta AlphaLISA Primary Screen; THP-1 LPS/ATP IL-1B secretion, AlphaLISA, 16 h; active compounds read low; activity change, % at 57.5 µM; hit rate 4.7% among 360,000; AID 743279, 2014; in the data active = activity change below about -50%; inconclusive = mostly about -30% to -49%
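Secreted IL-1B measured by AlphaLISA bead assay after 16 h compound exposure of THP-1 cells; compounds (final up to 57.5 uM) added 1 h before LPS (250 ng/mL) and ATP (1.25 mM) stimulation; lower signal means less secretion.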
DT40 TDP1 CPT = qHTS for Inhibitors of human tyrosyl-DNA phosphodiesterase 1 (TDP1): qHTS in cells in presence of CPT; chicken DT40 Tdp1-/-;hTDP1 cells + 20 nM CPT, ATP luminescence, 48 h; Potency, µM (series often up to 46.2 µM), without a hit: top-dose activity change, negative = growth inhibition, most hits filed as inhibitors; hit rate 12% among 420,000; also: potency is read from the fitted curve at half-maximal effect; nearly all actives have a fitted effect of over 55% in size
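Chicken DT40 Tdp1-/- cells stably complemented with human TDP1 were seeded at 400 cells/well in medium containing 20 nM camptothecin, exposed to pin-transferred compounds, and grown at 37 °C for at least 48 hr. Viability was read as ATP luminescence.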
* = called active by the depositor; [ ] = another dose, or the depositor's remark. Unless noted, calls follow the shape of the dose curve; as a rule, active = well fitted curve in the direction sought with a large enough effect; inconclusive = small, poorly fitted or top-dose-only effect, or another doubt; inactive = no such curve, though single readings can be large; an effect the other way counts as inactive or inconclusive. % is scaled to controls: 0 for no effect and ±100 for the full control effect.

Screening O=C(CN1CCOCC1)Nc1ccccc1Sc1ccc(Cl)cc1 returned ELG1 DNA repair inconclusive, DT40 TDP1 no CPT 6.51µM*, VP16 counter 3.3%, RORgamma inh 14.8%, IL1B secr inh -59.0* and DT40 TDP1 CPT inconclusive.
Screening O=C(c1ccc(N2CCC(NCCCn3ncc4ccccc43)CC2)cc1)N1CCc2ccccc2C1 returned DT40 TDP1 no CPT inconclusive and DT40 TDP1 CPT 5.5%[9.04 µM].
For Cc1cccc(OCc2nc(C#N)c(N3CCCC3)o2)c1 the results were ELG1 DNA repair 5.0%, DT40 TDP1 no CPT -26.4%, VP16 counter -13.7%, RORgamma inh 6.6%, IL1B secr inh -55.0* and DT40 TDP1 CPT 6.6%.
Screening CCn1cc(CN2CCc3c([nH]c4ccccc34)C2c2ccc(F)c(OC)c2)c(C)n1 (centres undefined) returned ELG1 DNA repair inconclusive, DT40 TDP1 no CPT -23.6%, VP16 counter 4.4%, RORgamma inh 24.6%, IL1B secr inh -18.1 and DT40 TDP1 CPT inconclusive.
Screening OC(CN1CCN(c2ccccc2)CC1)c1ccc2c(c1)CCN2 (centres undefined) returned ELG1 DNA repair -1.0%, DT40 TDP1 no CPT -1.1%, VP16 counter -7.5%, RORgamma inh inconclusive, IL1B secr inh 5.6 and DT40 TDP1 CPT -16.3%.
Screening COc1cccc(C(=O)Nc2cccc3c2ccc2cccn23)c1 returned ELG1 DNA repair 5.7%, DT40 TDP1 no CPT 23.1µM*, VP16 counter 14.7%, RORgamma inh 2.3%, IL1B secr inh -29.9 and DT40 TDP1 CPT 16.4µM*.
COc1ccccc1C(=O)NCC(=O)N/N=C/c1cc(Br)ccc1OCc1ccccc1 was read as ELG1 DNA repair 7.31µM*, DT40 TDP1 no CPT 23.1µM*, VP16 counter -8.8%, RORgamma inh 19.8%, IL1B secr inh -77.7* and DT40 TDP1 CPT inconclusive.
`Cc1cccc(N(CC(=O)NCC2CCCO2)C(=O)CCC(=O)Nc2nccs2)c1` (centres undefined) gave ELG1 DNA repair 2.5%, DT40 TDP1 no CPT -5.5%, VP16 counter 3.3%, RORgamma inh -8.3%, IL1B secr inh 17.6 and DT40 TDP1 CPT 8.9%.
Screening Fc1ccc(CN2CCN(c3ncnc4scc(-c5ccccc5)c34)CC2)cc1 returned ELG1 DNA repair inconclusive, DT40 TDP1 no CPT inconclusive, VP16 counter -5.1%, RORgamma inh 13.2%, IL1B secr inh inconclusive and DT40 TDP1 CPT inconclusive.
For Cc1oc2cc3oc(=O)c(CCC(=O)NCCN4CCOCC4)c(C)c3cc2c1C the results were ELG1 DNA repair inconclusive, DT40 TDP1 no CPT inconclusive, VP16 counter -3.8%, RORgamma inh -4.2%, IL1B secr inh inconclusive and DT40 TDP1 CPT 20.6µM*.
Fc1ccccc1Nc1nc(N2CCOCC2)nc(N2CCOCC2)n1 was read as ELG1 DNA repair 5.8µM*, DT40 TDP1 no CPT inconclusive, VP16 counter -6.9%, RORgamma inh 26.1%, IL1B secr inh -19.0 and DT40 TDP1 CPT 20.6µM*.
NS(=O)(=O)c1ccc(CNC(=O)/C=C/c2c(F)cccc2Cl)cc1 was read as ELG1 DNA repair 5.4%, DT40 TDP1 no CPT 1.8%, VP16 counter 1.5%, RORgamma inh 12.2%, IL1B secr inh 10.1 and DT40 TDP1 CPT -4.3%.
`COC(=O)C/C=C\[C@@H](C)[C@@H](/C=N\OC[C@@H](C)[C@H](OCc1ccccc1)C(C)C)NS(=O)(=O)c1ccc(C)cc1` gave VP16 counter -7.2%[10 µM] and RORgamma inh 5.9%[10 µM].
`O=C(NNC(=O)C1[C@H]2CCCC[C@@H]12)Nc1cccc2ccccc12` (some centres undefined) gave ELG1 DNA repair 25.9µM*, DT40 TDP1 no CPT inconclusive, VP16 counter 3.3%, RORgamma inh 0.5%, IL1B secr inh 1.9 and DT40 TDP1 CPT -10.9%.
CCc1nn2c(=O)cc(COC(=O)CNC(=O)c3ccccc3)nc2s1 was read as DT40 TDP1 no CPT -5.7% and DT40 TDP1 CPT -6.3%.
For Cc1nc(N2CCN(c3ccccn3)CC2)c2c(C)c(C(=O)N3CCN(c4ccccc4F)CC3)sc2n1 the results were ELG1 DNA repair inconclusive, DT40 TDP1 no CPT 20.6µM*, VP16 counter -16.2%, RORgamma inh 40.2%, IL1B secr inh inconclusive and DT40 TDP1 CPT inconclusive.
For CCc1cccc(C)c1NC(=O)COCc1cc(-c2ccc3c(c2)OCO3)on1 the results were DT40 TDP1 no CPT inconclusive and DT40 TDP1 CPT 23.1µM*.
Screening COc1ccc(CCN2CC(C(=O)NCCCc3ccncc3)CCC2=O)cc1 (centres undefined) returned DT40 TDP1 no CPT -9.8%, IL1B secr inh -21.4 and DT40 TDP1 CPT -9.6%.
CCN(c1ccccc1)c1cc(C)nc2ncnn12 was read as ELG1 DNA repair -12.3%, DT40 TDP1 no CPT 1.5%, VP16 counter 13.4%, RORgamma inh inconclusive, IL1B secr inh 20.9 and DT40 TDP1 CPT 3.5%.
Cc1ccc(CNC(=O)c2cc(-c3ccc(Cl)cc3)on2)cc1 was read as DT40 TDP1 no CPT -6.8% and DT40 TDP1 CPT 0.8%.
`Cc1ccc2c(c1)c1c3n2CCN(C(=O)C2CC2)C3CCC1` (centres undefined) gave ELG1 DNA repair 8.5%, DT40 TDP1 no CPT inconclusive, VP16 counter 23.8%, RORgamma inh 11.1%, IL1B secr inh -11.3 and DT40 TDP1 CPT inconclusive.
For Cc1cc(C)c2oc(=O)cc(CN3CCC(C)CC3)c2c1 the results were ELG1 DNA repair 22.8%, DT40 TDP1 no CPT 25.9µM*, VP16 counter -0.8%, RORgamma inh -15.8%, IL1B secr inh -4.7 and DT40 TDP1 CPT inconclusive.
For COc1ccc(C(C)C)cc1-c1cncc(NC(C)=O)n1 the results were DT40 TDP1 no CPT inconclusive, IL1B secr inh -95.7* and DT40 TDP1 CPT -26.1%.
Screening Cc1ccc(C2C(C#N)=C(N)Oc3c2c(=O)n(C)c(=O)n3C)cc1 (centres undefined) returned ELG1 DNA repair -6.4%, DT40 TDP1 no CPT -9.1%, VP16 counter 1.1%, RORgamma inh -10.4%, IL1B secr inh -8.0 and DT40 TDP1 CPT -5.4%.
`CN(C)c1ccc(/C=N/NC(=O)c2ccc3nc[nH]c3c2)cc1` gave ELG1 DNA repair inconclusive, DT40 TDP1 no CPT -12.8%, VP16 counter -2.9%, RORgamma inh -9.1% and DT40 TDP1 CPT 2.1%.
CCc1ccc(N=C2NC(=O)CC(C(=O)Nc3ccc(OC)cc3)S2)cc1 (centres undefined) was read as DT40 TDP1 no CPT -16.8% and DT40 TDP1 CPT -28.2%.
